Article PMC7862700, “An all-to-all approach to the identification of sequence-specific readers for epigenetic DNA modifications on cytosine”

Tests used:
Test in all cases: DAPPL (digital affinity profiling via proximity ligation, sequencing); 10 mM Tris-HCl pH 7.5, 50 mM NaCl, 1 mM DTT, 4% glycerol, room temperature, 30 min; GST-TFs on glutathione beads, 16-mer random dsDNA library, 0.1% formaldehyde crosslink after washing; high values mean tight binding
Conditions in all cases: protein: recombinant; tags: N-terminal GST; dsDNA, one strand shown
FLI1 = target: T1, FLI1 (Homo sapiens, UniProt Q01543 1-452)
T1 sequence: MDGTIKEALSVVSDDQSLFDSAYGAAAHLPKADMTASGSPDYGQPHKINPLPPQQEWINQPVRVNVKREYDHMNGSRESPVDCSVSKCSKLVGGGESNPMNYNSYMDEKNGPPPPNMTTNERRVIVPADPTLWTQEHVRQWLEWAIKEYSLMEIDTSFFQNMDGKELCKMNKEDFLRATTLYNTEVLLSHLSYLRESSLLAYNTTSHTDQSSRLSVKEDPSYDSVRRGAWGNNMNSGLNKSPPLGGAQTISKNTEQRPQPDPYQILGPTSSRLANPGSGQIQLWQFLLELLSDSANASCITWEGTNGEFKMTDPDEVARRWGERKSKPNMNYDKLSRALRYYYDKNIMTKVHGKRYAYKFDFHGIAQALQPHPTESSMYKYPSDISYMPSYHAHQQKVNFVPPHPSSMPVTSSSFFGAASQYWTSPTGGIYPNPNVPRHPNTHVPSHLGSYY
Summary of the method: (§1)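 Yeast served to express human transcription factors as GST fusions, which were then captured on glutathione beads and labelled with DNA barcodes. Pooled with a tag-only sample, they were incubated with 200 nmole of a 16-mer random double-stranded DNA library for 30 min at room temperature in Tris/NaCl/DTT/glycerol buffer, washed, crosslinked with 0.1% formaldehyde, ligated by proximity, amplified by PCR and sequenced. Dividing each hexamer's read frequency for a factor by its frequency for the tag-only sample gives the binding signal.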

ELK1 = target: T2, ELK1 (Homo sapiens, UniProt P19419 1-428)
T2 sequence: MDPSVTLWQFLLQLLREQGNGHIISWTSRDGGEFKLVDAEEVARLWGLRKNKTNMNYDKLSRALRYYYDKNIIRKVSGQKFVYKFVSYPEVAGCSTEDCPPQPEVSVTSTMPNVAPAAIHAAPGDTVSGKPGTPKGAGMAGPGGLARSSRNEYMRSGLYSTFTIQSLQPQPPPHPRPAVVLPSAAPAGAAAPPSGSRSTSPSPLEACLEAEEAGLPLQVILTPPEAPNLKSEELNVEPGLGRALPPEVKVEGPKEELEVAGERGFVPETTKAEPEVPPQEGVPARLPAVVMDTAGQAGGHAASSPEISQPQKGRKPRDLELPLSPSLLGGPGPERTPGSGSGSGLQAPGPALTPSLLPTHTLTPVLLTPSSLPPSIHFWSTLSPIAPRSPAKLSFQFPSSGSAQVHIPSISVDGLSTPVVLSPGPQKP
Summary of the method: as §1

GABPA = target: T3, GABPA (Homo sapiens, UniProt Q06546 1-454)
T3 sequence: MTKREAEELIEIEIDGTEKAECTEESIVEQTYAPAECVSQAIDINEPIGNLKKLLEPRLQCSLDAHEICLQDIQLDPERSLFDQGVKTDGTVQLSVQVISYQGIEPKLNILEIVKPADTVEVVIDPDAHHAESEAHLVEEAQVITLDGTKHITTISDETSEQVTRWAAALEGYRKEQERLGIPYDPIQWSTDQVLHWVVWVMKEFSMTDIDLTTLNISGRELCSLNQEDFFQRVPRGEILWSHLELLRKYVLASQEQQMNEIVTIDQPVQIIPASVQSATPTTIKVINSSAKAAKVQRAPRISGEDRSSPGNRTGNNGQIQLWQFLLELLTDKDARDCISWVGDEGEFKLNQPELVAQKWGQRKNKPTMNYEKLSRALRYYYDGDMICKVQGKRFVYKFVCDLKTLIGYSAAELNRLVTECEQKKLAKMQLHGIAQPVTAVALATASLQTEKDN
Summary of the method: as §1

ELF1 = ELF1 (Homo sapiens, UniProt P32519 1-619)
Summary of the method: as §1

EHF = target: T4, EHF (Homo sapiens, UniProt Q9NZC4 1-300)
T4 sequence: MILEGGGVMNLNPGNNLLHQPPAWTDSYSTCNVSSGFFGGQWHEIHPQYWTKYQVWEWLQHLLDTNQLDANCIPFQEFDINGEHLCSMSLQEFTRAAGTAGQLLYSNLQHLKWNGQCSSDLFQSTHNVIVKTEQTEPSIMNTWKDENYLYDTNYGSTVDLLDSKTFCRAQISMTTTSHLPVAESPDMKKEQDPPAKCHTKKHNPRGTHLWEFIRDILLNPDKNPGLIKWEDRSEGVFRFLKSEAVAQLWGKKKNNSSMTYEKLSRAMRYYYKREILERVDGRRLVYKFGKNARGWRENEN
Summary of the method: as §1

SPI1 = SPI1 (Homo sapiens, UniProt P17947 1-270)
Summary of the method: as §1

SPIB = SPIB (Homo sapiens, UniProt Q01892 1-262)
Summary of the method: as §1

ELK3 = target: T5, ELK3 (Homo sapiens, UniProt P41970 1-407)
T5 sequence: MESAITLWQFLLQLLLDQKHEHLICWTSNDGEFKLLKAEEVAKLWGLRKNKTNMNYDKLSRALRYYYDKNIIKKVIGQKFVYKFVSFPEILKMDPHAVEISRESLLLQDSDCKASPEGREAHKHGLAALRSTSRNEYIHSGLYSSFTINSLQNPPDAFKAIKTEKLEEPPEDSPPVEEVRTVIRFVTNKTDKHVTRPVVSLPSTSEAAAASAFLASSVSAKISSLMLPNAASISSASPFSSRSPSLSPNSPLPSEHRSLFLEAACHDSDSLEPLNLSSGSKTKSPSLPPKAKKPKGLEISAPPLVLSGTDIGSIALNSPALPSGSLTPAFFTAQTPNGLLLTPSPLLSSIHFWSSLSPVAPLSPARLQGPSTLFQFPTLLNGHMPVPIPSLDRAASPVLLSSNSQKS
Summary of the method: as §1

ERG = target: T6, ERG (Homo sapiens, UniProt P11308 1-479)
T6 sequence: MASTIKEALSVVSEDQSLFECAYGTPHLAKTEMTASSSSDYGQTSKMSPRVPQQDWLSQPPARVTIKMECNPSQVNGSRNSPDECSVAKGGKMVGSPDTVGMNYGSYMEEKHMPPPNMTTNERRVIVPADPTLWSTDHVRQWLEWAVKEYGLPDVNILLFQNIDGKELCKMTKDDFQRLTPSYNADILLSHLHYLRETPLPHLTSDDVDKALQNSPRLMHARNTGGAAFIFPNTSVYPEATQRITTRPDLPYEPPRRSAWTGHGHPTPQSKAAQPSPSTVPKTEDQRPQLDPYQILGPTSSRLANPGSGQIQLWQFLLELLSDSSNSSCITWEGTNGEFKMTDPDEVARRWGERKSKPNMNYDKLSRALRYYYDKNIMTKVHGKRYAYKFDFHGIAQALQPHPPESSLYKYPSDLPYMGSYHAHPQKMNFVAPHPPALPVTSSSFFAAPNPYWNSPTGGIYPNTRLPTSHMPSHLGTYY
Summary of the method: as §1

ELF1, sequence (P32519 whole entry): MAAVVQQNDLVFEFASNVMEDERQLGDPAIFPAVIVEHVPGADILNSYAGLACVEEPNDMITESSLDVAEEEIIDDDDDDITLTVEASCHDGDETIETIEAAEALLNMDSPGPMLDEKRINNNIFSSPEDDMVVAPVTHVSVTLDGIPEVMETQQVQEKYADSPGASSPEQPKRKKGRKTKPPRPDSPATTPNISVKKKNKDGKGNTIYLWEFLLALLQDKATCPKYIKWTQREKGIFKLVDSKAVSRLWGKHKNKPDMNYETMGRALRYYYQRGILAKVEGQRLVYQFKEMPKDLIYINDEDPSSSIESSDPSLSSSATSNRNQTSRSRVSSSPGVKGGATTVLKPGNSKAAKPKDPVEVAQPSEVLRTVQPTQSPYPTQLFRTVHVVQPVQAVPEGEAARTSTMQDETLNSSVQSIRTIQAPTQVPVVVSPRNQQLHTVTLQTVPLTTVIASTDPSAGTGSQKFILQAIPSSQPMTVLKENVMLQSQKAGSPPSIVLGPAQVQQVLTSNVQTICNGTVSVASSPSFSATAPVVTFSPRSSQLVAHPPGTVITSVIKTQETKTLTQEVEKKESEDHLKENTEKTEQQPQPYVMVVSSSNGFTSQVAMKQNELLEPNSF
SPIB, sequence (Q01892 whole entry): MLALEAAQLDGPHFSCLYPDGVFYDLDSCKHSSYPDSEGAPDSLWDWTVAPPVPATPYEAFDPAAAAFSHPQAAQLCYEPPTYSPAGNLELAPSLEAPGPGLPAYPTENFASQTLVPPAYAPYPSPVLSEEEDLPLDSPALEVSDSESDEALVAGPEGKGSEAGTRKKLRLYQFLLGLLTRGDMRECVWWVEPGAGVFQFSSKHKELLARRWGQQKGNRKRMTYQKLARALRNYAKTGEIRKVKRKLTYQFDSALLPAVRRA

Sequence | binding signal (FLI1) | binding signal (ELK1) | binding signal (GABPA) | binding signal (ELF1) | binding signal (EHF) | binding signal (SPI1) | binding signal (SPIB) | binding signal (ELK3) | binding signal (ERG)
CGAGTT | 1.16 fold enrichment (6-mer frequency, TF over GST control) | 1.1 fold enrichment (6-mer frequency, TF over GST control) | 1.02 fold enrichment (6-mer frequency, TF over GST control) | 1.16 fold enrichment (6-mer frequency, TF over GST control) | 1.04 fold enrichment (6-mer frequency, TF over GST control) | 1.09 fold enrichment (6-mer frequency, TF over GST control) | 1.07 fold enrichment (6-mer frequency, TF over GST control) | 1.14 fold enrichment (6-mer frequency, TF over GST control) | 
CCGAAG | 1.12 fold enrichment (6-mer frequency, TF over GST control) | 1.09 fold enrichment (6-mer frequency, TF over GST control) | 1.12 fold enrichment (6-mer frequency, TF over GST control) | 1 fold enrichment (6-mer frequency, TF over GST control) | 1.03 fold enrichment (6-mer frequency, TF over GST control) |  | 1.04 fold enrichment (6-mer frequency, TF over GST control) | 1.03 fold enrichment (6-mer frequency, TF over GST control) | 
ACACCA | 1.01 fold enrichment (6-mer frequency, TF over GST control) | 1.15 fold enrichment (6-mer frequency, TF over GST control) |  | 1.05 fold enrichment (6-mer frequency, TF over GST control) | 1.04 fold enrichment (6-mer frequency, TF over GST control) |  |  |  | 1.01 fold enrichment (6-mer frequency, TF over GST control)
CAGATT | 1.07 fold enrichment (6-mer frequency, TF over GST control) | 1.05 fold enrichment (6-mer frequency, TF over GST control) |  | 1 fold enrichment (6-mer frequency, TF over GST control) | 1.01 fold enrichment (6-mer frequency, TF over GST control) | 1.03 fold enrichment (6-mer frequency, TF over GST control) | 1.02 fold enrichment (6-mer frequency, TF over GST control) | 1.12 fold enrichment (6-mer frequency, TF over GST control) | 1.06 fold enrichment (6-mer frequency, TF over GST control)
TCATGA | 1.12 fold enrichment (6-mer frequency, TF over GST control) | 1 fold enrichment (6-mer frequency, TF over GST control) | 1.18 fold enrichment (6-mer frequency, TF over GST control) | 1.03 fold enrichment (6-mer frequency, TF over GST control) | 1.07 fold enrichment (6-mer frequency, TF over GST control) |  |  | 1.05 fold enrichment (6-mer frequency, TF over GST control) | 
TAATCG | 1.07 fold enrichment (6-mer frequency, TF over GST control) | 1.09 fold enrichment (6-mer frequency, TF over GST control) | 1.14 fold enrichment (6-mer frequency, TF over GST control) | 1.04 fold enrichment (6-mer frequency, TF over GST control) | 1.07 fold enrichment (6-mer frequency, TF over GST control) | 1.02 fold enrichment (6-mer frequency, TF over GST control) | 1.04 fold enrichment (6-mer frequency, TF over GST control) | 1.07 fold enrichment (6-mer frequency, TF over GST control) | 
CAGAAT | 1 fold enrichment (6-mer frequency, TF over GST control) | 1.01 fold enrichment (6-mer frequency, TF over GST control) | 1.02 fold enrichment (6-mer frequency, TF over GST control) | 1.03 fold enrichment (6-mer frequency, TF over GST control) | 1.05 fold enrichment (6-mer frequency, TF over GST control) |  | 1.05 fold enrichment (6-mer frequency, TF over GST control) | 1.01 fold enrichment (6-mer frequency, TF over GST control) | 
TAGATC | 1.05 fold enrichment (6-mer frequency, TF over GST control) | 1.14 fold enrichment (6-mer frequency, TF over GST control) |  | 1.06 fold enrichment (6-mer frequency, TF over GST control) | 1.04 fold enrichment (6-mer frequency, TF over GST control) |  |  | 1.21 fold enrichment (6-mer frequency, TF over GST control) | 1 fold enrichment (6-mer frequency, TF over GST control)
AAAGCC | 1.05 fold enrichment (6-mer frequency, TF over GST control) | 1.05 fold enrichment (6-mer frequency, TF over GST control) | 1.04 fold enrichment (6-mer frequency, TF over GST control) | 1.08 fold enrichment (6-mer frequency, TF over GST control) |  |  | 1 fold enrichment (6-mer frequency, TF over GST control) |  | 
TGATCG | 1 fold enrichment (6-mer frequency, TF over GST control) | 1 fold enrichment (6-mer frequency, TF over GST control) | 1.03 fold enrichment (6-mer frequency, TF over GST control) | 1.03 fold enrichment (6-mer frequency, TF over GST control) | 1.13 fold enrichment (6-mer frequency, TF over GST control) | 1.03 fold enrichment (6-mer frequency, TF over GST control) | 1.12 fold enrichment (6-mer frequency, TF over GST control) | 1.17 fold enrichment (6-mer frequency, TF over GST control) | 
AGCTAA | 1.08 fold enrichment (6-mer frequency, TF over GST control) | 1.05 fold enrichment (6-mer frequency, TF over GST control) |  | 1.02 fold enrichment (6-mer frequency, TF over GST control) | 1.08 fold enrichment (6-mer frequency, TF over GST control) | 1.08 fold enrichment (6-mer frequency, TF over GST control) | 1.01 fold enrichment (6-mer frequency, TF over GST control) | 1.01 fold enrichment (6-mer frequency, TF over GST control) | 1.06 fold enrichment (6-mer frequency, TF over GST control)
CAAATC | 1.06 fold enrichment (6-mer frequency, TF over GST control) | 1.08 fold enrichment (6-mer frequency, TF over GST control) |  | 1.16 fold enrichment (6-mer frequency, TF over GST control) | 1.12 fold enrichment (6-mer frequency, TF over GST control) | 1.04 fold enrichment (6-mer frequency, TF over GST control) | 1.11 fold enrichment (6-mer frequency, TF over GST control) | 1.01 fold enrichment (6-mer frequency, TF over GST control) | 1.14 fold enrichment (6-mer frequency, TF over GST control)
AGATGA | 1.06 fold enrichment (6-mer frequency, TF over GST control) | 1.13 fold enrichment (6-mer frequency, TF over GST control) |  | 1.14 fold enrichment (6-mer frequency, TF over GST control) | 1.06 fold enrichment (6-mer frequency, TF over GST control) | 1.07 fold enrichment (6-mer frequency, TF over GST control) | 1.03 fold enrichment (6-mer frequency, TF over GST control) | 1.14 fold enrichment (6-mer frequency, TF over GST control) | 1.11 fold enrichment (6-mer frequency, TF over GST control)
